The list is not random: actives were taken first. Their share in the collection is about 7.8%.
MITF inhib = MITF inhibition; TRPM1 promoter luciferase, luminescence, 24 h; inhibition, % (test concentration not listed); 37,000 compounds, 0.28% hits; AID 2240; in the data active = inhibition above about 85%; inconclusive = no clear call, values can overlap the other calls; inactive = below about 68%;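 note: human melanocyte line stably carrying TRPM1 promoter luciferase reporter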
Hedgehog inh = blocks Sonic Hedgehog signaling. Shh-LIGHT2 Gli-luciferase reporter, 30 h. inhibition, % (concentration not given with the values). 22,000 compounds, 2.1% hits. AID 2313;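 active = mean inhibition across valid replicates above about 65%, limit read from the data; inconclusive = mean under the limit, yet half or more replicates past it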;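 note: pathway switched on by Shh-conditioned medium diluted 1 in 25 in low serum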
NOMO-1 viab = STK33 inhibitor candidate reducing NOMO-1 cell viability; 37,000 compounds, 7.5% hits; NOMO-1 AML viability, CellTiter-Glo luminescence, 72 h; inhibition, % (no concentration beside the values); in the data active = inhibition above about 80%; inconclusive = no clear call, values can overlap the other calls
Starred values were filed as active, the others as inactive; u = inconclusive; x = no result given.

SMILES	MITF inhib	Hedgehog inh	NOMO-1 viab
C[C@@H]1CCCCO[C@@H](CN(C)C)[C@@H](C)CN([C@H](C)CO)C(=O)c2cc(NC(=O)Nc3ccc(F)cc3)ccc2O1	-3	-35	9
COc1cccc2cc(-c3nnc(SCC(=O)Nc4cccc(Br)c4)n3C)oc12	36	x	107*
Cc1c(NC(=O)CN(c2cccc(Cl)c2Cl)S(C)(=O)=O)cccc1[N+](=O)[O-]	-13	x	35
C[C@H](CO)N1C[C@H](C)[C@@H](CN(C)Cc2ccc(Oc3ccccc3)cc2)Oc2c(NC(=O)Nc3ccc(F)cc3)cccc2C1=O	18	u	99*
O=C(CC1NC(=O)NC1=O)Nc1cccc(C(F)(F)F)c1 (stereo unspecified)	-9	x	1
Cc1ccc2c(CC(=O)Nc3cccc([N+](=O)[O-])c3)coc2c1C	-42	x	17
CC(C)c1ccc(NC(=O)CN(C)S(=O)(=O)c2ccc(F)cc2)cc1	0	x	15
Cc1ccc(C)c(NC(=O)Cn2cc([N+](=O)[O-])cn2)c1	-3	x	39
C[C@@H]1CCCCO[C@@H](CN(C)C(=O)CCC(F)(F)F)[C@@H](C)CN([C@H](C)CO)C(=O)c2cc(NC(=O)CCCN(C)C)ccc2O1	4	-22	-1
COc1cc(Br)cc2cc(C(=O)NCCCN3CCOCC3)c(=O)oc12	-2	x	25
Nc1ncnc2c1ncn2C1CCC(CO)O1 (stereo unspecified)	1	-62	-12
Cc1ccc(S(=O)(=O)N(C)C[C@H]2Oc3c(NC(=O)NC4CCCCC4)cccc3C(=O)N([C@H](C)CO)C[C@H]2C)cc1	3	-3	41
O=C(COc1cccc([N+](=O)[O-])c1)Nc1cccc(I)c1	-16	x	32
COC(=O)c1c(C)cc2c(c(C)c1=O)OC1(C2)C(C)CCC2C(C)(C)OC(=O)C=CC21C (stereo unspecified)	44	-51	107*
COc1ccccc1-n1c(SCC(=O)c2ccc3c(c2)CCCC3)nc2ccccc2c1=O	2	x	29
C[C@]12CC[C@@H]3c4ccc(O)cc4CC[C@H]3[C@@H]1CC[C@@H]2O	24	91*	87*
O=C(c1ccc(O)cc1)N1Cc2ccccc2NC1=S	-99	-73	0
CCn1c(SCC(=O)Nc2ccc(C(N)=O)cc2)nnc1-c1ccc(F)cc1	-7	x	-17
COc1ccc(S(=O)(=O)Nc2cccc3c2O[C@@H](CN(C)Cc2ccc(C(F)(F)F)cc2)[C@@H](C)CN([C@H](C)CO)C3=O)cc1	26	-5	96*
CC(=O)c1cccc(NC(=O)NCc2cc(C)n(C)n2)c1	-13	x	17
CCOC(=O)C(C#N)C(c1cccnc1)c1[nH]c(C)nc1O (stereo unspecified)	6	-4	31
COc1ccc(NC(=O)Nc2cccc3c2O[C@@H](CN(C)Cc2ccc(C(=O)Nc4ccccc4N)cc2)[C@H](C)CN([C@H](C)CO)C3=O)cc1	19	x	125*
Cc1ccc(C(=O)O)cc1S(=O)(=O)N(C)CCO	3	x	-5
C[C@H]1CN([C@@H](C)CO)C(=O)c2cccc(NC(=O)Nc3ccccc3)c2O[C@@H]1CN(C)Cc1ccc(C(=O)Nc2ccccc2N)cc1	-1	x	127*
O=C(Nc1ccccc1)c1ccc(S(=O)(=O)c2cccc(S(=O)(=O)N3CCOCC3)c2)cc1	19	x	12
SMILES	MITF inhib	Hedgehog inh	NOMO-1 viab
C[C@@H]1CCCCO[C@H](CN(C)S(=O)(=O)c2ccc(F)cc2)[C@@H](C)CN([C@H](C)CO)C(=O)c2cc(NC(=O)Nc3ccc(F)cc3)ccc2O1	14	-21	43
C[C@H]1CN([C@@H](C)CO)C(=O)c2cc(NS(=O)(=O)c3cccs3)ccc2O[C@H]1CN(C)Cc1ccc(C(=O)Nc2ccccc2N)cc1	18	x	71
COC(=O)c1ccccc1NC(=O)CSc1nc2c(cc1C#N)CCCCC2	-41	x	-14
C[C@@H]1CN([C@@H](C)CO)C(=O)c2cc(NC(=O)Nc3ccc(C(F)(F)F)cc3)ccc2O[C@@H]1CN(C)Cc1ccc(Oc2ccccc2)cc1	27	x	117*
Cc1ccc(NC(=O)c2ccc(OCC(=O)Nc3ccc(Oc4ccccc4)cc3)cc2)c(C)c1	-7	x	13
CC(C)C12CC1C(C)(O[C@@H]1O[C@H](CO)[C@@H](O)[C@H](O)[C@H]1O)CC2=O (stereo partly specified)	x	-1	x
C[C@H]1CN([C@@H](C)CO)C(=O)c2cccc(NC(=O)Nc3ccc(C(F)(F)F)cc3)c2O[C@@H]1CN(C)Cc1ccc(Oc2ccccc2)cc1	21	-31	89*
N#C/C(=C\c1cc(Cl)cc(Cl)c1)c1cccnc1	2	73*	83*
C[C@H]1CN([C@@H](C)CO)C(=O)Cc2cc(NS(=O)(=O)c3ccc(Cl)cc3)ccc2O[C@H]1CN(C)Cc1ccc(Oc2ccccc2)cc1	-4	3	78
O=C(Cn1cc(C(=O)c2ccccc2F)c2ccccc21)Nc1ccccc1	65	x	89*
O=C(/C=C/c1ccccc1)Oc1ccccc1	8	x	48
COc1ccc(NC(=O)Nc2ccc3c(c2)CC(=O)N([C@@H](C)CO)C[C@H](C)[C@@H](CN(C)Cc2ccc(Oc4ccccc4)cc2)O3)cc1	32	51	119*
Cc1ccc(NS(=O)(=O)c2cc(C(=O)NCC3CCCO3)ccc2Cl)cc1C (stereo unspecified)	14	x	10
O=C(Nc1sc2c(c1C(=O)Nc1ccccc1)CCCC2)c1ccccc1	5	6	32
COC(=O)c1cc(NC(=O)COc2ccc(Br)cc2)cc(C(=O)OC)c1	2	x	30
CCOC(=O)c1ccccc1NC(=O)C(C)Oc1ccc2c(C)cc(=O)oc2c1 (stereo unspecified)	15	x	104*
C[C@@H]1CN([C@H](C)CO)C(=O)Cc2cc(NC(=O)Nc3ccc(C(F)(F)F)cc3)ccc2O[C@H]1CN(C)Cc1ccc(C(F)(F)F)cc1	7	-8	94*
CCOC(=O)c1c(NC(=O)CSc2nc(C)ccc2C#N)sc2c1CCC2	23	x	u
COc1ccc(-c2nn(-c3ccccc3)cc2C(=O)NCC(=O)c2ccccc2)cc1OC	-37	x	5
CC1(C)Cc2c(sc3c2c(=O)n(-c2cccc(Cl)c2)c2nnc(SCC(=O)Nc4cccc(Cl)c4)n32)CO1	6	x	70
C[C@H]1CN([C@@H](C)CO)C(=O)Cc2cc(NC(=O)Nc3cccc4ccccc34)ccc2O[C@@H]1CN(C)Cc1ccc(C(F)(F)F)cc1	29	-8	125*
COC(=O)c1ccc(NC(=O)CN(c2ccccc2Br)S(C)(=O)=O)cc1	0	x	15
C[C@@H]1CN([C@H](C)CO)C(=O)c2cccc(NC(=O)C3CCCCC3)c2O[C@H]1CN(C)Cc1ccc(C(F)(F)F)cc1	64	11	104*
CN(CC(=O)Nc1cccnc1)S(=O)(=O)c1ccc2ccccc2c1	-7	x	-5
CC(c1ccco1)N(C(=O)c1sc2ccccc2c1Cl)c1ccccn1 (stereo unspecified)	18	x	44
CCn1c(SCC(=O)c2ccc(F)cc2)nnc1-c1cccnc1	-14	x	-15

From PubChem BioAssay
